According to the supplement of paper PMC10681739:

Biological target: RUNX1 (UniProt Q01196)
Experiment: RUNX1 binding intensity (PBM fluorescence) in presence of ETS1, normalised to RUNX1-only experiment (arbitrary fluorescence units); higher = stronger binding
Conditions: RUNX1 concentration 2 nM; ETS1 concentration 25 nM
Experimental: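 Cooperative gcPBM on 36-bp genomic probes with neighbouring ETS1 and RUNX1 sites. Recombinant human RUNX1 (2 nM) was incubated alone or with ETS1 (25 nM) and detected with anti-RUNX1 antibody plus Alexa488 secondary. Values are medians over 4 replicate spots; the RUNX1+ETS1 data were normalised to the RUNX1-only data. The probes sit in constant array flanks that are not printed.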
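Also: Full-length recombinant human ETS1 or RUNX1 bound to double-stranded 36-bp genomic probes on microarrays, detected by protein-specific primary antibody and Alexa488 secondary, spot fluorescence as median of four replicate spots.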

Chain of RUNX1 (Q01196 whole entry): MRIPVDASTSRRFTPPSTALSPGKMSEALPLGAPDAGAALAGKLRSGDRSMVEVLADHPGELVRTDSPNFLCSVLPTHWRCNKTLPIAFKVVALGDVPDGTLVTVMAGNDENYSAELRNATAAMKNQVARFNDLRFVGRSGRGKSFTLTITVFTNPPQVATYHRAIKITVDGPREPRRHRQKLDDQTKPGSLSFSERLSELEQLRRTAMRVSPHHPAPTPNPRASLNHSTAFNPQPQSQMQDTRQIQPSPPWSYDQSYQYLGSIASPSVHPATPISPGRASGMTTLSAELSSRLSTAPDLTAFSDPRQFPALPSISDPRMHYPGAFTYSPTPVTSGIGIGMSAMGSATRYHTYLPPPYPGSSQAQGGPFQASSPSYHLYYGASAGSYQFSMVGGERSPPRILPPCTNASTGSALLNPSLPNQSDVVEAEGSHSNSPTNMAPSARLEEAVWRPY

Sequence | RUNX1 binding intensity
GAGACTTTCGCTTCCGGCTGCCGCAGGCGCTTCGCT | 1550
CACCCGCCCCCCGGAAGTGCCGGTGGTTGGGCTCCG | 1540
GAGGACTTCCGGGTGGGTGTGATATCTGCGGGCCCG | 1940
CACCCGAACGGAAACACCTGCGGCTGAGGGGAGGGG | 938
CCTCACCCAGGAAGTGGCTGCGGCTGTCTCAGGGTT | 1440
GTGAATGAGGGGGAAGGAAGTGGTTTGGAAAAATAC | 962
TGGGGAACGCTGCGGATGCTGCGGTAAACCATGCGA | 1700
GAGGGAGCAGTTCCGGGTGCGGTGCGCGCCAGGGGC | 2060
AAATCACGTACCCGGAAACCACATGCACAGAAGTGG | 1550
AAAGCAAAGTCAAGAGGATGTGGTGACCAATTCTGC | 855
CCGGTCCTGACCGGAAGCGGTAACCGTCACTCCTTC | 7940
TCAGAACCAGGAAACTGAAGGCGGTTACTCCACATA | 875
CCTCCGGAACGGCGCGGGGGATTGTGGGGTGTAGGG | 761
GCCATCCAGGAAGTACAGACTCCCTGACCGCACTGA | 2110
AGACCCGGAAATGGTGGGTGTTTCTTGCAACCACGG | 1240
TCCCCCACTTCCTGGCAGCAGCAGTGTGGTGAGGAG | 2160
GTGTGAAGGAAGTGTGAGATCAAACCACAGCTGGGT | 947
AGACCCGGAAGAACTTGTCCCAGTGTTGACCACACC | 938
TGAGCACTGAGCACTTCCTGTGGCTTCTGAAGCTCC | 1310
CGAAAGTGACCGGAAGTAACCGCCGGGCCAAGATGG | 1530

Sequence | RUNX1 binding intensity
CAGACCAGCCCAGGAAACAAGGAACCACAAAGCCAC | 992
TTGCTCGGCTTCCTGGAGCTGTGGTCCGTGTGGGCT | 1020
ATCAGAGCGGAAATCTCAGTCTTGTGTGGGGACCTG | 919
CACCGACCGGAAGGGCCCCAAGGATCCCCGCAGCAG | 1380
GCCCCAGCCCCCGGATGTGGTGACAGAATCGATACT | 4060
CTCACCCCTGGAGGATGTGGGTTTCCAGGCTGACAG | 1190
GGCCCGGCCGGAAGAAGCCACCTCCCCCGCACGCGT | 1240
CTCACAGAGCAAGTAGGATGTGGTTTCCAGGGGCTG | 1180
GCGCGGACAGAGAAAGGATGTGGTATAGCAGAAAGT | 884
GATACCCAGCCAGCGGAAGTGCGGTTAACTGCCCGA | 11100
ACGTCTGTTTCCTGTGATTGAAACCGCAAGAAGAAG | 18500
GACAGTCATGTTTCAGGATGTGGTTTTAGCCAAAGG | 1710
GCACGGCGGAATTTCAAATGGGGTTTTGTGGTTTCT | 1280
TGTATGAAAAAAACAGGAAACCACAGAGAACTGAGG | 2060
CTTAAATGGGAAATGTAGGTGTGGTTAAGTCACAAA | 915
GCCCAGGGCGGCCGGAAGTTTGCGGGGCGGGGCGGA | 1480
CGGGAGGGGCAGGAAGCGGACTGCGGTGGGGAAGGG | 1470
CTCTGCCCGCTTCCGCTGGCGGTACCTCAGAGCCGC | 4710
TGCGACGGAAGCAGGAACTTGCTAACCACAAAACCC | 3420
CACCCTGCCACTTCCCTAAACTCCCCGCACAGGCCG | 2140
